# Screening data (PubChem)
# GALK inhibitor: qHTS Assay for Inhibitors of Human Galactokinase (GALK): NCGC Sytravon Library Screen | recombinant GALK, Kinase-Glo ATP luminescence, 1 h | Potency, µM (series often up to 57.5 µM), for the others: at the top dose activity, negative = inhibition, usual class: inhibitors | 44,000 tested, under 10 active;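 further: plate controls were full GALK reaction for no effect and reaction lacking GALK for full effect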
#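 Human GALK (5 nM) was incubated with 35 uM ATP and 100 uM galactose in 20 mM HEPES pH 8.0 with MgCl2, NaCl, DTT and BSA for 1 h at room temperature. Remaining ATP was measured by Kinase-Glo Plus luminescence.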
# SKOV3 invasion: Primary qHTS assay for Inhibitors of ovarian cancer metastasis using an organotypic tumor microenvironment (TME) model. AID 1963576, 2024. SKOV3ip1-GFP adhesion/invasion on 3D omental model, fluorescence. 46,000 tested, 0.1% active. Potency, µM (doses to about 45.8 µM), for inactives: at the highest dose activity change, negative = inhibition, actives largely listed as inhibitors;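 further: potency means the concentration at half of the fitted maximal effect; plate controls were DMSO wells for no effect and tomatine positive control wells for full effect; nearly all actives have a fitted effect of over 65% in size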
#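 qHTS, 4-pt dose (0.36-46 umol/L); SKOV3ip1-GFP, 1,200 cells/well, no FBS; primary omental fibroblast/mesothelial co-culture 48 h pre-grown; 2 h RT + 16 h 37 C; PBS wash, 4% PFA; GFP count 488/509 nm.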
# NTMT1 inhibitor: Primary qHTS for Inhibitors of N-terminal methyltransferase 1 (NTMT1): MTaseGlo Assay. 59,000 tested, 2.5% active. Potency, µM (highest dose often 114 µM), inactives show top-dose activity change, negative = inhibition, most hits filed as inhibitors. N-terminal Xaa-Pro-Lys N-methyltransferase 1 (Homo sapiens), Q9BV86. NTMT1 MTase-Glo SAH luminescence, purified enzyme. AID 1645870, 2021;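 further: potency means the concentration at half of the fitted maximal effect; plate controls were DMSO vehicle for no effect and no enzyme for full effect; nearly all actives have a fitted effect of over 65% in size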
# GPR32 ag: qHTS for Agonists of Human Resolvin D1 Receptor DRV1; Probable G-protein coupled receptor 32 (Homo sapiens), O75388; CHO-K1 GPR32 beta-arrestin PathHunter luminescence, 90 min; zero percent set by DMSO-only wells; activation, % at 76.9 µM; 48,000 tested, 2.5% active; AID 1346428, 2018;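 active means activation of at least 60% and not above a set upper limit, about 1 call in 100 departs from these limits; inconclusive means activation of 40% to 60%, or above that upper limit; inactive means activation under 40%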; further: 0% is about no effect
# Target sequence (O75388 whole entry, looked up): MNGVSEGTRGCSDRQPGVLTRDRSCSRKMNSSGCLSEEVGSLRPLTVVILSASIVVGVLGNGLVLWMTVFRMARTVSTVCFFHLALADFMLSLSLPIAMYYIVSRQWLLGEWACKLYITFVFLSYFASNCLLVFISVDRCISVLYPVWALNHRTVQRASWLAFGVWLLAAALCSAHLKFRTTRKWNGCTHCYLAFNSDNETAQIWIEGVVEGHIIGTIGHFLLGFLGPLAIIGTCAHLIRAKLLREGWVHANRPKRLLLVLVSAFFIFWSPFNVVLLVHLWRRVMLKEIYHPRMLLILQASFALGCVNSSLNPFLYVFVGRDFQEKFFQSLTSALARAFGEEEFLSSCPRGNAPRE
#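 CHO-K1 cells stably expressing ProLink-tagged GPR32 and Enzyme Activator-tagged beta-arrestin were seeded at 2,500 cells/well overnight, exposed to compounds for 90 min at 37 °C, then read by beta-Gal complementation chemiluminescence after 1 h detection reagent.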
# PTAP-TSG101 blk: qHTS Validation Assay for Inhibitors of HIV-1 Budding by Blocking the Interaction of PTAP/TSG101: Sytravon Library Screen; Potency, µM (titrated, usually from 115 µM), hits mostly inhibitors; Tumor susceptibility gene 101 protein (Homo sapiens), Q99816; AID 1347069, 2019; Fluorescence polarization, FITC-PTAP peptide/Tsg101, 20 min; 44,000 tested, under 10 active; further: potency means the concentration at half of the fitted maximal effect; 0% is about no effect
# Target sequence (Q99816 whole entry, looked up): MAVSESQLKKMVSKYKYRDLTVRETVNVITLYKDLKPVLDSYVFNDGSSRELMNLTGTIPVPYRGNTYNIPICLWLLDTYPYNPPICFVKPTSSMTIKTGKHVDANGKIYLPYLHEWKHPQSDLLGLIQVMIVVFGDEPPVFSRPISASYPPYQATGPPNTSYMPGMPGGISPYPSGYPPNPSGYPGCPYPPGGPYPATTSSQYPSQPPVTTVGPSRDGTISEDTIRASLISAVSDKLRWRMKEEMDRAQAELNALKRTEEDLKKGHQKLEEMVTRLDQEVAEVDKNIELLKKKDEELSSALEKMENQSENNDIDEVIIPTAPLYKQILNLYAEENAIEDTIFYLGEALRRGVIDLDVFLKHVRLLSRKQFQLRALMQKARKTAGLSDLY
#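 Steps: Tsg101 binding domain (10 uM final) in HEPES pH 7.5/NaCl/Tween 20/EDTA/TCEP; add compound; add FITC-PTAP peptide (50 nM final); incubate 20 min r.t.; read polarization.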
# B2AR arrestin ag: qHTS assay of beta-arrestin-biased ligands of beta2-adrenergic receptor: NCGC Sytravon Library Screen; Beta-2 adrenergic receptor (Homo sapiens), P07550; HTLA Tango cells, beta-arrestin recruitment, luciferase luminescence, 18 h; Potency, µM (highest dose often 46.1 µM), hits mostly activators; 44,000 tested, under 10 active; AID 1347077, 2019;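 further: potency means the concentration at half of the fitted maximal effect; 0% = DMSO and full agonism = EC100 isoproterenol or metaproterenol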
#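 Ligand-induced beta-arrestin recruitment to recombinant beta2-AR is measured via a tTA-driven luciferase reporter in Tango cells after 18 hr compound exposure at 37 degrees C. Concentrations span up to 46 microM.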
# An asterisk follows results filed as active; i = inactive; u = inconclusive; x = not tested or not shown; ! = repeats disagree; [ ] = remark or other dose. Compounds with a hit are over-represented: about 3.8% of the library has one in this group of screens. Unless noted, the call rests on the fitted dose curve; in most records, active means well fitted curve in the direction sought with a large enough effect; inconclusive means small, poorly fitted or top-dose-only effect, or another doubt; inactive means no such curve, though single readings can be large; an effect the other way counts as inactive or inconclusive.
SMILES,GALK inhibitor,SKOV3 invasion,NTMT1 inhibitor,GPR32 ag,PTAP-TSG101 blk,B2AR arrestin ag
Cc1ccc(CCNC(=O)c2cc3c(s2)-c2c(C)cccc2OC3)cc1,3.2%,-20.1%,89.1µM*,-0.1,i,i
Nc1nc(Nc2ccc3c(c2)CC[C@@H](N2CCCC2)CC3)nn1-c1cc2c(nn1)-c1ccccc1CCC2,x,x,35.5µM*,x,x,x
COc1ccc(-c2nc(CNC(=O)Nc3ccccc3)c(C)o2)c(OC)c1,1.7%,-8.2%,-6.8%,64.7*,i,i
CCOC(=O)c1ccc(-c2ccc(/C=C(\C#N)c3nc4ccc(C)cc4[nH]3)o2)cc1,0.1%,3.16µM*,u,-23.8,i,i
COC(=O)c1scc(-c2ccccc2)c1S(=O)(=O)Nc1ccc(C)c(Cl)c1,2.7%,-13.5%,15.5%,-7.3,i,i
Cc1ccc(CNC(=O)CSc2nc(=O)[nH]c3c2CCCC3)cc1,0.4%,-6.5%,6.0%,-10.1,i,i
Cc1nc(-c2ccc(S(=O)(=O)NCc3ccc(F)cc3)cc2)co1,0.1%,-10.6%,18.9%,u,i,i
CCCCn1c(SCc2ccccc2C)nc2ccsc2c1=O,-5.6%,i,2.7%,-29.6,i,i
CC(CN1c2ccccc2Sc2ccccc21)N(C)C (stereo unspecified),x,x,u,107.7*!,x,x
Cc1ccc(CNC(=O)c2ccc(-c3nc(CS(=O)(=O)c4ccc(C)cc4)c(C)o3)cc2)cc1,1.5%,3.3%,u,109.8*,i,i
Cc1cc(-n2c(C)nc3ccccc3c2=O)ccc1NC(=O)c1cccc([N+](=O)[O-])c1C,-5.8%,1.6%,-5.9%,14.5,i,i
COc1ccccc1-c1noc(-c2ccc(N3CCN(c4ccccc4)CC3)c([N+](=O)[O-])c2)n1,-11.9%,9.8%,u,7.0,i,i
COc1ccc(NC(=O)c2ccc3oc(=O)c(S(=O)(=O)c4ccc(F)cc4)cc3c2)cc1OC,0.3%,2.1%,-4.7%,-2.4,i,i
Cc1[nH]c2ccc(C(=O)NCCc3ccccc3Cl)cc2c1C,0.0%,i,89.1µM*,-2.5,i,i
Cc1ccc(C)c(NC(=O)c2cc(S(=O)(=O)NCCC3=CCCCC3)ccc2F)c1,1.0%,-3.7%,3.3%,-15.5,i,i
COc1ccc(-c2nc(CNS(=O)(=O)c3ccc(F)cc3)cs2)cc1,3.3%,8.7%,-3.5%,-17.9,i,i
Oc1c(Cl)cc(Cl)cc1Sc1cc(Cl)cc(Cl)c1O,x,x,u,80.5*,x,x
CN1CCCCC1CCN1c2ccccc2Sc2ccc(S(C)=O)cc21 (stereo unspecified),x,x,21.6%[57.5 µM],64.5*,x,x
COc1ccc(-c2nnc(SCC(=O)Nc3ccc(C)c(C)c3)s2)cc1,1.0%,8.5%,-2.3%,115.4*,i,i
COc1ccc(CNC(=O)c2ccc3[nH]c(C)c(C)c3c2)c(OC)c1,1.5%,9.1%,u,-3.6,i,i
CCOc1ccccc1-c1nnc2n1N=C(c1ccc(OC)cc1)CS2,x,x,14.2%,x,x,x
CNC(=O)c1cc(Oc2ccc(NC(=O)Nc3ccc(Cl)c(C(F)(F)F)c3)cc2)ccn1,x,4.3%,11.1%[57.5 µM],92.0*,x,x
CN1CCN(c2ccc(CNc3nn4c(=O)c5ccccc5nc4s3)cc2)CC1,x,x,-7.9%,x,x,x
COc1ccc(-c2nnc(SCC(=O)Nc3cccc(C)c3)s2)cc1,1.4%,1.3%,3.5%,4.0,i,i
O=C(C1CC1)N1CCc2cc(Br)cc(S(=O)(=O)Nc3ccc(C(F)(F)F)cc3)c21,6.4%,i,2.0%,65.4*,i,i
SMILES,GALK inhibitor,SKOV3 invasion,NTMT1 inhibitor,GPR32 ag,PTAP-TSG101 blk,B2AR arrestin ag
COc1cc(CNCCSc2nnnn2C)cc(Cl)c1OCc1ccccc1,-0.5%,i,-3.5%,89.0*,i,i
O=C(O)CN(CCOCCOCCN(CC(=O)O)CC(=O)O)CC(=O)O,x,x,0.9%[0.501 µM],0.9,x,x
Cc1ccccc1OCCCCn1c(-c2ccc(Cl)cc2)nc2ccccc2c1=O,2.0%,-18.7%,x,12.2,i,i
CC(C)c1nnc(NC(=O)c2nc(SCc3ccc(F)cc3)ncc2Cl)s1,8.2%,6.9%,4.1%,109.1*,i,i
COCCCNC(=O)c1ccc(-c2nc(CS(=O)(=O)c3ccc(C)cc3)c(C)o2)cc1,-0.1%,14.3%,x,7.3,i,i
Clc1cccc(-n2ncc3c(NCCCN4CCOCC4)ncnc32)c1,2.0%,u,50.1µM*,84.6*,i,i
Cc1ccc(-n2ncc3c(N4CCN(Cc5ccccc5)CC4)ncnc32)cc1C,-1.8%,i,-2.1%,75.3*,i,i
O=C(O)CN(CCN(CC(=O)O)CC(=O)O)CCN(CC(=O)O)CC(=O)O,x,x,60.9%[29.8 µM],70.2*!,x,x
CC(=O)N1CCCc2cc(S(=O)(=O)N3CCCC(C(=O)NCc4ccc(C)cc4)C3)ccc21 (stereo unspecified),2.1%,-10.3%,10.6%,11.5,i,i
CN1CCC(c2c(O)cc(O)c3c(=O)cc(-c4ccccc4Cl)oc23)C1CO (stereo unspecified),x,x,50.1µM*,x,x,x
COCCNC(=O)c1ccc2nc(CCc3ccccc3)oc2c1,1.5%,-8.5%,89.1µM*,-3.9,i,i
Cc1ccn2c(Nc3ccc4c(c3)OCCO4)c(-c3cccs3)nc2c1,-8.0%,-16.6%,12.6µM*,-2.2,i,i
